# Hits are enriched below; roughly 2% of the tested compounds scored in any of these assays.
# BJeLR viability: BJeLR cell viability loss; BJeLR (HRASV12) viability, CellTiter-Glo ATP luminescence, 48 h; inhibition, % (concentration not given with the values); 0.17% of 300,000 active; AID 1554; in the data active = inhibition above about 50%
# Y pestis TopoI: Y. pestis Topo-I inhibition via cleavage products; Y. pestis Topo-I cleavage product accumulation, plate reader; 0.064% of 360,000 active; AID 504884; activity, % at 10 µM; in the data active = activity above about 50%, passing the limit was not always enough
# PrPC TRFRET: cell surface PrPC inhibition, primary TR-FRET screen | TR-FRET read-out | inhibition, % at 13.8 µM | 0.43% of 370,000 active; in the data active = inhibition above about 24%
# PrP UTR inh: inhibition of PrP 5' UTR reporter expression; cell-based PrP 5' UTR mRNA reporter, plate reader; inhibition, % (no concentration beside the values); 0.35% of 340,000 active; in the data active = inhibition above about 52%
# CCHF vOTU inh: CCHFV vOTU protease inhibition | Pep-AMC fluorescence | inhibition, % at 11.5 µM | 0.55% of 370,000 active; in the data active = inhibition above about 30%
# PfHsp40 rescue: restores yeast growth despite PfHsp40 toxicity; S. cerevisiae expressing PfHsp40, growth rescue, ATP luminescence; AID 504582; 0.68% of 340,000 active; growth rescue, % at 12.5 µM; in the data active = growth rescue above about 28%, passing the limit was not always enough;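 note: yeast W303a lacking pdr1 and pdr3 grown in galactose medium; growth measured after three days at 30 °C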
# A number is an active result; n = inactive; x = no result shown.
SMILES,BJeLR viability,Y pestis TopoI,PrPC TRFRET,PrP UTR inh,CCHF vOTU inh,PfHsp40 rescue
O=C(CN1C(=O)NC(c2ccccc2)(c2ccccc2)C1=O)NCc1ccccc1,x,n,n,n,n,n
Oc1ccc(C=NC2CCCCC2)c(O)c1,n,n,n,n,n,35.3
CCCCNc1c(-c2ccc(SC(C)CC)cc2)nc2ccccn12 (stereo not drawn),n,n,n,n,n,209.2
CCCNC(=O)N1CC[C@H]2[C@@H]1c1cc(-c3ccc(F)cc3)ccc1N(C)[C@H]2CO,x,x,n,x,n,x
CCn1c(SCC(=O)N2CCCc3ccccc32)nnc1-c1ccco1,n,n,n,n,n,48
O=C(CSc1ccc(-c2ccccn2)nn1)NC1CCCC1,n,n,n,n,n,221
O=[N+]([O-])c1ccc(NN=C(Oc2ccccc2)c2ccc([N+](=O)[O-])cc2)cc1,x,n,n,x,n,x
COc1ccc(/C=C2/SC(=S)N(c3ccc(S(=O)(=O)Nc4nccs4)cc3)C2=O)cc1,n,n,n,n,n,n
C=CCOC(=O)C1=C(C)NC2(O)c3ccccc3C(=O)C12O (stereo not drawn),n,n,n,n,n,n
O=C(c1cccc(Br)c1)N1CCC(Oc2cccnc2)CC1,x,x,n,x,n,x
CCN1/C(=C/C=C/c2sc3ccccc3[n+]2CC)Sc2ccccc21,69,n,x,n,x,254
Clc1ccc(CSc2ccc(-c3ccccn3)nn2)cc1,n,n,n,n,n,n
COC(=O)[C@]12C[C@H](CC(=O)NCc3ccc(C)o3)C(=O)N(Cc3cccc4ccccc34)C1=C[C@H](COCc1ccccc1)O[C@@H]2C,x,x,n,x,n,x
CC(=NCc1cccnc1)c1c(O)n(-c2ccccc2C)c(=O)[nH]c1=O,n,n,n,n,n,n
Cc1ccc(OCC(O)CN2C(=O)NC(C)(C)C2=O)cc1 (stereo not drawn),n,n,n,n,n,53
COc1cccc(NC(=O)N(C)C[C@H]2OCc3ccccc3-c3c(n(C)c4ccccc34)C(=O)N([C@H](C)CO)C[C@H]2C)c1,x,x,n,x,n,x
Brc1ccc2nc(-c3ccco3)c(Cc3ccsc3)n2c1,x,x,34,x,n,x
CCCCN(C)S(=O)(=O)c1cc(Br)cc2c1N(C(=O)C1CC1)CC2,n,n,x,n,x,132
Cc1ccc(S(=O)(=O)N(Cc2cccc(C(F)(F)F)c2)C(=O)N2CCN(C)CC2)cc1,n,n,n,n,n,51.9
Cc1c(C(=O)N(Cc2ccccc2)Cc2cccs2)cnn1-c1ccc(Cl)cc1,n,n,n,n,n,117
COc1ccc(-n2c(NC(=O)c3ccc(Br)o3)c(C#N)c3nc4ccccc4nc32)cc1,n,x,x,x,x,x
O=C(NCN1CCN(c2ccccc2F)CC1)c1ccccc1,n,n,n,n,n,n
Cc1cccc(S(=O)(=O)Nc2cccc3c2C(=O)c2ccccc2-3)c1,n,n,n,n,n,n
CS(=O)(=O)N1c2cccc3cccc(c23)S1(=O)=O,n,n,n,n,n,48
Cc1ccc2c(c1)C(=O)C(=O)N2c1ccc(Cl)cc1,x,n,n,n,n,n
SMILES,BJeLR viability,Y pestis TopoI,PrPC TRFRET,PrP UTR inh,CCHF vOTU inh,PfHsp40 rescue
COC(=O)C1=C(C)N(Cc2ccc(C(F)(F)F)cc2)C(=NCc2ccc3c(c2)OCO3)NC1c1ccccc1C(F)(F)F (stereo not drawn),x,x,n,x,n,x
CC1=C(C(=O)Nc2cccnc2)C(c2cccnc2)n2nc(-c3cccs3)nc2N1 (stereo not drawn),n,n,n,n,n,n
COc1ccc(C(=O)OCCN2CCN(C3CN(Cc4cn(Cc5cccc(F)c5)nn4)S(=O)(=O)C3)CC2)cc1OC (stereo not drawn),x,x,n,x,n,x
CCN(CC)C(=O)CC[C@H]1CC[C@]2(CCCN(Cc3nccn3C)C2)O1,x,x,n,x,n,x
O=C(CSc1ccc(-c2ccccn2)nn1)N1CCCC1,n,n,n,n,n,91
Cc1occc1C(=O)NC(C)C12CC3CC(CC(C3)C1)C2 (stereo not drawn),n,n,n,n,n,105
COc1cccc(N(C)C(=O)[C@@H](C)[C@@H](O)c2ccc(C(C)=O)cc2)c1,x,x,n,x,n,x
CC[C@@H](CCCc1ccccc1OC)CCS(=O)(=O)C(C)(C)C,x,x,n,x,n,x
C/C(=N\NC(=O)c1cccc2ccccc12)c1ccccn1,79.0,n,n,n,n,n
